Data published in PubChem BioAssay (NCI).
Several values for one entry are separate records, joined by “and”; a condition that tells them apart may be missing. Identical values can stand only once. Compounds without any hit were thinned out: in the full panel of roughly 79,000, 15% have a hit. Unmarked numbers belong to inactive results. Rule as the data show it: active = growth inhibition above about 70%; inactive = the rest.

Test: NCI Yeast Anticancer Drug Screen. Data for the bub3 strain (AID 167)
Conditions: S. cerevisiae bub3 mutant strain, at 50.0 µM, active compounds read high
Method in brief: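 Mutant yeast screening strain plus compound; vehicle-treated cultures serve as the 0% inhibition reference.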

Compound | growth inhibition
Oc1ccccc1-c1nc2ccccc2o1 | 1.05% and 24.3%
Cc1cn(C2CC(CCCO)C(CO)O2)c(=O)[nH]c1=O (stereo not drawn) | 2.3% and 0.3%
N#CC1OC1c1cccc[n+]1[O-] (stereo not drawn) | -11.7% and -13.9%
O=C(CCCCCCCCC(=O)NCC1(c2ccccc2)CCN(Cc2ccccc2)CC1)NCC1(c2ccccc2)CCN(Cc2ccccc2)CC1 | 10.4% and 3.6%
CCCCc1ccc(OC2OC(COC(C)=O)C(OC(C)=O)C(OC(C)=O)C2OC(C)=O)cc1 (stereo not drawn) | -32.5% and -4.9%
S=c1nc[nH]c2ccccc12 | -2.75% and -2.25%
OC1COCOC1C1OCOCC1O (stereo not drawn) | -1.9% and -4.2%
OCC(O)C(O)C(O)C(O)[C@@H](O)c1nc2ccccc2[nH]1 (stereo partly drawn) | 2.8% and 21.2%
CC(CC(=O)O)C(C(=O)O)C(=O)O (stereo not drawn) | -21.8% and 8.7%
C/C(=N\NS(C)(=O)=O)C(C)(C)C | -35.5% and -20.8%
COc1cc2c(cc1OC)C(=O)C1COC(=O)C1C2 (stereo not drawn) | -6.2% and -4.85%
Nc1cc(S(=O)(=O)O)ccc1Cl | 6.95% and 14.1%
COc1ccc(COC(=O)NCC(=O)NC(C)C(=O)NC(Cc2ccccc2)C(=O)OCc2ccccc2)cc1 (stereo not drawn) | -0.7% and 1.65%
